In the supplement of paper PMC11172423:

What was measured:
[1] = tested on: Falciformispora senegalensis CBS197.79; test: growth relative to untreated control; higher = less inhibition, active = 20 or less
Summary of the method: (§1)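 Growth was expressed as metabolic activity relative to the untreated growth control, with both corrected using a blank of medium plus dye. Hyphal fragments of M. mycetomatis MM55 or F. senegalensis CBS197.79 were suspended to 68–72% transmission at 660 nm in colourless RPMI 1640 containing L-glutamine and MOPS. In 96-well plates they were exposed to compound at 100 or 25 µM for 7 days at 37 °C, and viability was read with MTS (2 h, 490 nm) or resazurin (600 nm).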

[2] = tested on: Madurella mycetomatis MM55; test: as above
Summary of the method: as §1

Measured: growth

O=C(Nc1ncccc1O)c1ccc(Cn2cccn2)cc1
inactive: [1]; 25 µM 87.3% | [1]; 100 µM 86.4% | [2]; 25 µM 93.2% | [2]; 100 µM 123%

CC[C@H](C)[C@H]1O[C@]2(CC[C@@H]1C)C[C@@H]1C[C@@H](C/C=C(\C)[C@@H](O[C@H]3C[C@H](OC)[C@@H](O[C@H]4C[C@H](OC)[C@@H](O)[C@H](C)O4)[C@H](C)O3)[C@@H](C)/C=C/C=C3\CO[C@@H]4[C@H](O)C(C)=C[C@@H](C(=O)O1)[C@]34O)O2
inactive: [1]; 25 µM 93.9% | [1]; 100 µM 106% | [2]; 25 µM 73.2% | [2]; 100 µM 83.5%

O=C(NCc1ccco1)c1ccc2[nH]c(COc3ccc(C45CC6CC(CC(C6)C4)C5)cc3)nc2c1
inactive: [1]; 25 µM 97.5% | [1]; 100 µM 84.5% | [2]; 25 µM 87.5% | [2]; 100 µM 168%

FC(F)(F)c1cc(Cl)cc(Nc2nc3cnc(NC4CCC4)cc3[nH]2)c1
inactive: [1]; 25 µM 70.6% | [2]; 25 µM 109% | [2]; 100 µM 27%
active: [1]; 100 µM 10.8%

CN(C)CCCN1c2ccccc2CCc2ccc(Cl)cc21
inactive: [1]; 25 µM 51.5% | [2]; 25 µM 38.1%
active: [1]; 100 µM 12.5% | [2]; 100 µM 3.39%

CN1CCC[C@@H]1CCO[C@](C)(c1ccccc1)c1ccc(Cl)cc1
active: [1]; 25 µM 17.9% | [1]; 100 µM 13.7% | [2]; 25 µM 11.1% | [2]; 100 µM 4.37%

O=C(Nc1cccc(-c2cc3nc(Nc4ccc(N5CCOCC5)cc4)ncc3[nH]2)c1)C1CC1
inactive: [1]; 25 µM 89.7% | [1]; 100 µM 85.2% | [2]; 25 µM 78.9% | [2]; 100 µM 72.6%

COC(=O)C1=C(C)NC(C)=C(C(=O)OCCN2CCN(C(c3ccccc3)c3ccccc3)CC2)C1c1cccc([N+](=O)[O-])c1 (stereo not given)
inactive: [1]; 25 µM 94% | [1]; 100 µM 99.1% | [2]; 25 µM 81.7% | [2]; 100 µM 86.7%

O=C(Nc1cccc(-c2n[nH]c3ccc(-c4n[nH]c(C5CCCN5)n4)cc23)c1)C1CC1 (stereo not given)
inactive: [1]; 25 µM 102% | [1]; 100 µM 95% | [2]; 25 µM 62.4% | [2]; 100 µM 36.4%

O=C(Nc1cccc(Cl)c1)c1ccnc(N2CCC(N3CCCC3)CC2)c1
inactive: [1]; 25 µM 95.5% | [1]; 100 µM 28.1% | [2]; 25 µM 73.7%
active: [2]; 100 µM 5.81%

CC(C)(C)NC(=O)N[C@H](C(=O)N1C[C@H]2[C@@H]([C@H]1C(=O)NC(CC1CCC1)C(=O)C(N)=O)C2(C)C)C(C)(C)C (stereo not given in full)
inactive: [1]; 25 µM 103% | [1]; 100 µM 101% | [2]; 25 µM 103% | [2]; 100 µM 81.9%

CN(C)CCCN1C(=O)c2[nH]nc(-c3ccc(Cl)cc3O)c2C1c1ccc(Cl)cc1 (stereo not given)
inactive: [1]; 25 µM 83.3% | [1]; 100 µM 25.4% | [2]; 25 µM 68%
active: [2]; 100 µM 6.84%

O=C(c1ccc(Nc2nccc(-c3ccc(Cl)cc3)n2)cc1)N1CC[C@@H](CO)C1
inactive: [1]; 25 µM 91.1% | [1]; 100 µM 89.6% | [2]; 25 µM 113% | [2]; 100 µM 117%

CCCCN(CCCC)CCC(O)c1cc2c(Cl)cc(Cl)cc2c2cc(C(F)(F)F)ccc12 (stereo not given)
inactive: [1]; 25 µM 98.2% | [1]; 100 µM 106% | [2]; 25 µM 75.6% | [2]; 100 µM 77.3%

O=C(Nc1ncc([N+](=O)[O-])s1)c1ccccc1O
inactive: [1]; 25 µM 95.8% | [1]; 100 µM 100% | [2]; 25 µM 72.6% | [2]; 100 µM 91.8%
